Bioassay records deposited in PubChem BioAssay by University of Kansas High Throughput Screening Laboratory.
Pf apPOL block: Pf-apPOL DNA polymerase inhibition. Recombinant Pf-apPOL, molecular beacon fluorescence, 1.5 h. 0.25% of 210,000 active. inhibition, % at 10 µM
mHTT CaM bind: disrupts binding of mutant huntingtin to calmodulin; P42858; AlphaScreen His-mHTT/GST-CaM binding, luminescence; inhibition, % at 15 µM; 3.6% of 190,000 active
Each line names hits and unclear results; the compound was inactive in the other large screens. This excerpt belongs to a sample that is enriched for hits. No stated cut-off is given here; in the data, active means inhibition above about 50%; inactive means the rest.

Nc1ccc2oc(-c3ccccc3)cc(=O)c2c1	none
O=C(Nc1nc2c(Cl)cccc2s1)c1cc(=O)c2ccccc2o1	Pf apPOL block 50
O=C(c1ccnc(N2CCCCC2)n1)N1CCN(c2cccc(Cl)c2)CC1	mHTT CaM bind 56.4
COc1cc(OC)c(OC)cc1/C=C1\NC(=O)N(Cc2ccc(Cl)cc2)C1=O	none
COc1ccc(C)cc1NC(=O)N1CCCC1c1cccc(C)c1 (stereo unspecified)	none
Cc1ccc(N2CCN(C(=O)c3sc(Nc4ccc(F)cn4)nc3C)CC2)cc1	mHTT CaM bind 78
CSc1ccc(N2CC(c3nnc(NC(=O)c4cccs4)o3)CC2=O)cc1 (stereo unspecified)	mHTT CaM bind 63.5
CC(CCO)c1cc(C(C)(C)C)c(O)c(C(C)(C)C)c1 (stereo unspecified)	none (no result: Pf apPOL block)
Cc1ccc2ccc(C(Nc3ccccn3)c3ccc(O)cc3)c(O)c2n1 (stereo unspecified)	mHTT CaM bind 93
O=C(/C=C/c1ccccc1)Nc1ccc(NC(=O)c2ccco2)cc1	none
Cc1ccnc(N2CCCC(C(=O)Nc3cc(Cl)ccc3C)C2)n1 (stereo unspecified)	none
Cc1ccc([C@H]2C[C@H](O)[C@@H](n3cc(C4CC4)nn3)CN2CC2CCCCC2)cc1	mHTT CaM bind 86
CN1CCCc2cc(C(CNC(=O)Nc3cccs3)N3CCCC3)ccc21 (stereo unspecified)	mHTT CaM bind 55
O=C1C=CC(=O)C(c2cccc(C(F)(F)F)c2)=C1	mHTT CaM bind 74.0
Cc1c(C(=O)Nc2c3c(nn2C(C)(C)C)CSC3)cccc1[N+](=O)[O-]	mHTT CaM bind 92
CCOc1ccccc1NC(=O)N1CCCC1c1ccc(F)cc1 (stereo unspecified)	none
Cc1c(C(=O)Nc2c3c(nn2-c2ccc([N+](=O)[O-])cc2)CSC3)cccc1[N+](=O)[O-]	none
COc1ccc(C2C(C(=O)Nc3ccc(F)c(Cl)c3)CC(=O)N2c2ccc(OC)cc2)cc1 (stereo unspecified)	mHTT CaM bind 100
O=C1OC(c2ccc([N+](=O)[O-])cc2)=N/C1=C\c1cccs1	none
Cc1ccc(SC[C@H](Cc2ccccc2)N2CC[C@@H](C)CCC2=O)cc1	none
c1csc(C2=NN3C(C2)c2ccccc2OC3c2ccsc2)c1 (stereo unspecified)	none
CS(=O)(=O)N1N=C(c2c(-c3ccccc3)c3cc(Cl)ccc3[nH]c2=O)CC1c1ccccc1 (stereo unspecified)	mHTT CaM bind 67.0
Cc1ccc(NC(=O)C2CC(=O)N(CCc3c[nH]c4ccc(F)cc34)C2)cc1C (stereo unspecified)	none
Cc1cccc(NC2=C(N3CCOCC3)C(=O)c3ccccc3C2=O)c1	none
COc1ccccc1Oc1ccc2c(c1)C(=O)N(c1cccc3ncccc13)C2=O	mHTT CaM bind 75.0
O=C(NCc1c(O)c(Cl)cc(Cl)c1Cl)c1ccccc1	none
Nc1nc(NC(=O)c2ccc(F)cc2)nn1-c1ccccc1	Pf apPOL block 64.7
COc1ccc(C(CC(=O)N2CCCC(C)C2)c2c(O)cc(OC)cc2OC)cc1 (stereo unspecified)	none
CN(C)c1ccc(-c2nc3ccc(N)cc3[nH]2)cc1	mHTT CaM bind 56
Cc1ccccc1-n1c(-c2ccc(F)cc2)cn2c3c(=O)n(C)c(=O)n(C)c3nc12	none
CC(C)(C)c1cc(C(=O)O)cc(C(C)(C)C)c1O	none
CN1CCC2(CC1)N=C(c1ccccc1O)CC(c1ccccc1O)N2 (stereo unspecified)	none
O=C1OC(c2ccc(F)cc2)=N/C1=C/c1ccc(Cl)c(Cl)c1	none
COc1ccc(NS(=O)(=O)c2cccc(C(=O)Nc3cccc(C(=O)O)c3)c2)cc1	none
CN(C)CCNC(=O)C12CC3CC(C1)CC(c1ccccc1)(C3)C2	none
COC(=O)c1ccc2c(=O)n(-c3ccc(C)c(F)c3)c(N3CCSC3)nc2c1	none
N=C1S/C(=C\c2ccc(-c3ccc(F)c(Cl)c3)o2)C(=O)N1c1nonc1N	mHTT CaM bind 51
CC(C)n1cnnc1C1CCN(C(=O)c2ccncc2)CC1	none
CCCN1CCC(=O)N([C@H](COc2ccccc2)c2ccccc2)CC1	none
O=C1/C(=C/c2cc([N+](=O)[O-])c(Cl)cc2Cl)Sc2ccccc21	none
O=C(CC1Sc2ccccc2NC1=O)Nc1ccc(C(F)(F)F)cc1 (stereo unspecified)	none
CSc1nc2ccccc2[nH]c1=O	none (no result: Pf apPOL block)
COc1cccc(C(=O)N2CC3CC(NC(=O)c4cccnc4)C2C3)c1OC (stereo unspecified)	none
Cc1ccc2ccc(C(Nc3ccccn3)c3ccc(F)cc3)c(O)c2n1 (stereo unspecified)	mHTT CaM bind 70
Brc1ccc(CNc2cc3c(cc2Br)OCCO3)cc1	mHTT CaM bind 79
O=Cc1cn[nH]c1-c1ccccc1	none
COc1ccc(N2C(=O)CC(NC34CC5CC(CC(C5)C3)C4)C2=O)cc1 (stereo unspecified)	none
Cn1c(=O)c2c(nc(Oc3ccc(Cl)cc3)n2Cc2ccccc2F)n(C)c1=O	none
Nc1cc(N)nc(SCc2ccc(Cl)c(Cl)c2)n1	none (no result: Pf apPOL block)
CC12CC3CC(C)(C1)CC(C(=O)NCc1ccccn1)(C3)C2	none
Cc1nc2c(C(=O)NC3CCCC3)cnn2c(C)c1Cc1cccc(Br)c1	none
